# In PubChem BioAssay (NCATS):
# Inconclusive results are not listed. The source made the active and inactive calls. Unless noted, calls come from the whole dose curve; as a rule, active = well fitted curve in the direction sought with a large enough effect; inconclusive = small, poorly fitted or top-dose-only effect, or another doubt; inactive = no such curve, though single readings can be large; an effect the other way counts as inactive or inconclusive.
# How the values were obtained:
# [1] = qHTS for inhibitors of Rabies Virus screened against the NCATS CANVASS Library (AID 1347402; calls by dose curve); settings: Rabies virus infection cell assay; series mostly up to 45.9 µM
# [2] = qHTS to identify inhibitors of the type 1 interferon - major histocompatibility complex class I in skeletal muscle: primary screen against the NCATS Pharmaceutical Collection (AID 1347407); settings: human skeletal muscle cells, IFN-b-induced MHC-I HiBiT luminescence, 24 h; series mostly up to 45.9 µM
# How it was run: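 Cells were seeded with 4 ng/ml IFN-beta, incubated 1 h, then dosed with compounds over eight 1:5 steps up to 46 uM final. After 24 h at 37 C, HiBiT lytic reagent was added and luminescence read after 10 min lysis in the dark.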
# [3] = qHTS to identify inhibitors of the type 1 interferon - major histocompatibility complex class I in skeletal muscle: primary screen against the NCATS LOPAC collection (AID 1347405); settings: iHSKM muscle cells, IFN-b-induced MHC-I HiBiT luminescence, 24 h; series mostly up to 45.9 µM
# How it was run: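 HLA-B HiBiT myoblasts, IFN-b 4 ng/ml, dexamethasone-free medium; compounds 7-pt 1:4.3 titration, top 46 uM final; 24 h at 37 C; Nano-Glo HiBiT lytic reagent, 10 min RT, luminescence.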
# [4] = Secretion counterscreen for inhibitors of the SERCaMP assay screened against the NCATS CANVASS Library (AID 1347390); settings: SH-SY5Y constitutive GLuc secretion, luminescence, 20 h; series mostly up to 152 µM
# How it was run: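 Counterscreen identifying compounds that disrupt secretion, using SH-SY5Y cells with a constitutively secreted Gaussia luciferase reporter. A 20 h compound exposure (top 77 uM) precedes luminescent detection with coelenterazine.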
# [5] = qHTS for activators of Nrf2/ARE signaling pathway screened against the NCATS CANVASS Library (AID 1347391); settings: ARE-bla HepG2, beta-lactamase reporter, 16 h; series mostly up to 91.4 µM
# How it was run: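 HepG2 ARE-bla; cpd 11-pt qHTS, 16 h 37C/5% CO2; CCF4 substrate 2 h RT; read ex 405 / em 460 + 530 nm. Viability by CellTiter-Glo luminescence, 30 min RT.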
# [6] = qHTS for activators of dead-cell proteases activity screened against the NCATS CANVASS Library (AID 1347392); settings: HepG2 cytotoxicity, dead-cell protease luminescence, 5 h; series mostly up to 91.4 µM
# How it was run: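 Luminescent dead-cell protease readout (AAF-aminoluciferin, 15 min, room temperature) after 5 h compound treatment of HepG2 cells (2000/well, pre-attached 18 h). Eleven concentrations.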
# [7] = Vero-766 cells viability qHTS against the NCATS CANVASS Library: Counterscreen for Zika virus inhibition assay (AID 1347394); settings: Vero 766 viability, CellTiter-Glo luminescence, 72 h; series mostly up to 91.4 µM
# How it was run: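 This cytotoxicity counterscreen uses African green monkey Vero 766 cells in the absence of Zika virus. Compounds are incubated with cells for 72 h, and ATP-based luminescence reports viability.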
# [8] = qHTS for inhibitors of Wild type Zika virus screened against the NCATS CANVASS Library (AID 1347396); settings: Vero cells, Zika virus CPE, CellTiter-Glo, 72 h; series mostly up to 91 µM
# How it was run: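 Luminescent CellTiter Glo read-out of virus-induced cytotoxicity, 72 h post-infection, in Vero 766 cells. Compounds were tested at 11 concentrations; uninfected, vehicle-treated wells defined 100% inhibition.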
# [9] = Viability qHTS for inhibitors of the SERCaMP assay screened against the NCATS CANVASS Library (AID 1347400); settings: SH-SY5Y SERCaMP cells viability, CellTiter-Glo, 48 h; series mostly up to 183 µM
# Excerpt: Natural products and their derivatives continue to be wellsprings of nascent therapeutic potential. However, many laboratories have limited resources for biological evaluation, leaving their previously isolated or synthesized compounds largely or completely untested. To address this issue, the Canvass library of natural products was assembled (https://tripod.nih.gov/canvass), in collaboration with academic and industry researchers, for quantitative high-throughput screening (qHTS) across a diverse set of cell-based and biochemical assays. The pure (>85% purity by liquid chromatography/mass spectrometry [LC/MS]) Canvass library of 346 natural products were submitted by 45 academic laboratories and companies around the world. We collected pure natural products to circumvent deconvolution and structure elucidation due to time and resource limitations. The library was formatted into 1536-well plates and evaluated in 50 qHTS (in an 11-pnt concentration series) bioassays with broad scope of disease-relevant mechanisms. The resulting data set from 50 different assays was then systematically analyzed to identify overall trends and specific natural products with interesting biological activities. […]
# SERCaMP Viability assay protocol: 1. […] Luminescence signal was obtained via the ViewLux plate reader (Perkin Elmer) using the clear emission filter and 1x binning, 2 seconds exposure settings.
# [10] = Redox Reaction Profiling qHTS: Assay Interference Panel against the NCATS CANVASS Library (AID 1347401); settings: resazurin-DTT redox cycling, fluorescence, 15 min; series mostly up to 113 µM
# How it was run: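 Redox-cycling liability assessed as DTT-driven conversion of resazurin (5 uM, with 200 uM DTT, HEPES pH 7.3) to fluorescent resorufin. Fluorescence at 525/598 nm measured initially and after 15 min dark incubation.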
smiles,measurement,setting,value
COC(=O)[C@@H]1[C@H]2C[C@H]3c4[nH]c5ccccc5c4CCN3C[C@@H]2CC[C@@H]1O,outcome,[1],inactive
CC(C)(N)Cc1ccccc1Cl,Potency,[2],inactive
COc1ccc2c(c1OC)C(=O)O[C@H]2[C@@H]1c2cc3c(cc2CCN1C)OCO3,outcome,[3],inactive
same,Potency,[2],inactive
c1ccc2c(c1)sc1ccccc12,Potency,[2],inactive
CCC1(c2ccc(N)cc2)CCC(=O)NC1=O (centres undefined),outcome,[3],inactive
same,Potency,[2],inactive
COc1cccc(C(=O)CCN[C@@H](C)[C@H](O)c2ccccc2)c1,Potency,[2],inactive
O=C(Nc1ccc(Br)cc1)c1cc(Br)cc(Br)c1O,Potency,[2],inactive
O=C(O)c1cc(O)c(O)c(O)c1,outcome,[1],inactive
CC(NC(C)(C)C)C(=O)c1cccc(Cl)c1 (centres undefined),outcome,[3],inactive
same,Potency,[2],inactive
COC1CC(=C(c2cccs2)c2cccs2)C[N+](C)(C)C1 (centres undefined),Potency,[2],inactive
O=c1[nH]oc2c1CCNC2,outcome,[3],inactive
same,Potency,[2],inactive
NCCc1ccc(O)cc1,outcome,[4],inactive
same,outcome,[5],inactive
same,outcome,[6],inactive
same,outcome,[7],inactive
same,outcome,[8],inactive
same,outcome,[9],inactive
same,outcome,[10],inactive
same,outcome,[3],inactive
same,Potency,[2],inactive
CC(C)N(CCC(C(N)=O)(c1ccccc1)c1ccccn1)C(C)C (centres undefined),outcome,[3],inactive
same,Potency,[2],inactive
CCN(CCO)CCn1c(Cc2ccccc2)nc2c1c(=O)n(C)c(=O)n2C,Potency,[2],inactive
COP(=S)(OC)Oc1ccc(S(=O)(=O)N(C)C)cc1,Potency,[2],inactive
O=P1(N(CCCl)CCCl)NCCCO1 (centres undefined),outcome,[3],inactive
same,Potency,[2],inactive
COc1c2c(cc3c1OCO3)CCN(C)C2,Potency,[2],inactive
CC(C)c1c(CN(C)C(C)Cc2ccccc2)n(C)n(-c2ccccc2)c1=O (centres undefined),Potency,[2],inactive
COP(=S)(OC)SCN1C(=O)c2ccccc2C1=O,Potency,[2],inactive
C[C@]12CCC(=O)C=C1CC[C@@H]1[C@@H]2CC[C@@]2(C)[C@H]1CC[C@]2(C)O,Potency,[2],inactive
